Bioassay records: PubChem, National Center for Advancing Translational Sciences (NCATS)
Shown are actives, neighbours in structure and some others; about 2.1% of the full set was active somewhere.
FUS yeast rescue – rescues growth of FUS-expressing yeast; actives 0.24% (n = 390,000); Potency, µM (top dose mostly 76.6 µM), actives largely listed as activators; AID 1347120; S. cerevisiae FUS-expressing, growth rescue, OD600, 24 h;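 note: plate controls were DMSO vehicle for no effect and reference control for full effect; nearly all actives have a fitted effect of over 55% in size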
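Yeast expressing FUS under galactose induction, OD 0.005 in 2% galactose medium; compounds in a dilution series, 24 h at 30C. Growth rescue by absorbance at 600 nm; CP55940 positive control, DMSO negative.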
TDP-43 yeast inh – rescues yeast growth from TDP-43 toxicity. TDP-43 expressing yeast growth rescue, BacTiter-Glo, 24 h. Potency, µM (top dose mostly 46.1 µM), without a hit: at the top dose growth rescue (activation), most hits filed as activators. actives 1.8% (n = 410,000). AID 652104; note: % of control where 0% means no effect; nearly all actives have a fitted effect of over 50% in size
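Yeast expressing TDP-43 (pregrown in raffinose, seeded at OD600=0.02 in galactose medium) exposed to compounds 24 hr at 30 deg C. Growth read by BacTiter-Glo luminescence; rescue of toxicity appears as increased signal.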
aSyn rescue – inhibitors of alpha-synuclein toxicity in yeast. AID 652106. Yeast expressing alpha-synuclein, growth rescue, BacTiter-Glo, 24 h. Potency, µM (top dose mostly 46.1 µM), inactives show top-dose growth rescue (activation), hits mostly activators. actives 0.14% (n = 370,000); note: % of control where 0% means no effect; nearly all actives have a fitted effect of over 65% in size
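Readout is rescue of growth in alpha-synuclein-expressing yeast, so inhibitors of toxicity appear as activators. Growth after 24 hr at 30 deg C in galactose medium is quantified by luminescence.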
Abeta yeast res – A-beta toxicity reversal in yeast. yeast expressing A-beta42, growth rescue, OD600, 48 h; response scale: 0% DMSO, 100% iron-clioquinol control. Potency, µM (highest dose often 46.1 µM), usual class: activators. actives 0.063% (n = 410,000); note: nearly all actives have a fitted effect of over 55% in size
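Yeast growth medium received pinned compounds, then yeast cells expressing toxic A-beta were added; plates incubated at 30 C for 48 hr. Growth read as absorbance at 600 nm, normalized to DMSO and equimolar FeCl3 plus clioquinol controls.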
An asterisk follows results filed as active; i = inactive; ? = inconclusive; . = not tested or not shown. Calls come from the whole dose curve; as a rule, active = well fitted curve in the direction sought with a large enough effect; inconclusive = small, poorly fitted or top-dose-only effect, or another doubt; inactive = no such curve, though single readings can be large; an effect the other way counts as inactive or inconclusive. Potency is the fitted concentration of half-maximal effect.

SMILES | FUS yeast rescue | TDP-43 yeast inh | aSyn rescue | Abeta yeast res
CC(=O)Nc1ccc(NS(=O)(=O)c2c(C(=O)N3CCCCCC3)c(C)n(C)c2C)cc1 | i | 17.4% | . | i
CC(C)C1C(=O)N(Cc2cn(CCC3OCCO3)nn2)CCS(=O)(=O)N1Cc1ccc(-c2ccccc2)cc1 (stereo unspecified) | ? | ? | 0.4% | i
O=C(Nc1ncccc1O)c1cccc(S(=O)(=O)N2CCCc3ccccc32)c1 | i | 21.0% | -33.4% | i
CCOc1ccc(Nc2nc3ccccc3n3c(CC)nnc23)cc1 | i | 25.1µM* | . | i
COC(=O)c1cn(CCOc2ccccc2F)c2ccccc12 | i | 11.2µM* | 9.4% | ?
O=[N+]([O-])c1nn(-c2ccc3c(c2)OCCO3)n(O)c1=NCCC1=CCCCC1 | i | 14.1µM* | -0.7% | i
CC(=O)N1CCN(c2cc(-c3ccccc3)nc3cc(-c4cccc(Cl)c4)nn23)CC1 | i | 2.24µM* | -11.2% | i
COc1ccc(Nc2nnc(SCC3CCCO3)s2)cc1 (stereo unspecified) | i | 28.2µM* | -9.6% | i
CC(=O)c1ccc(Nc2nc(C)cc(C)n2)cc1 | i | 10.5% | -1.8% | i
CCOC(=O)Cc1csc(NC(=O)COc2ccccc2OCC)n1 | i | 11.2µM* | . | i
CC(=O)NC(c1ccc(Cl)cc1Cl)c1ccc2cccnc2c1O (stereo unspecified) | i | 31.6µM* | ? | ?
Cc1cc(C)c2c(CC(=O)NN(C)C)coc2c1 | i | -17.9% | -5.6% | i
CN(Cc1ccccc1)S(=O)(=O)c1cccs1 | i | 18.8% | 8.7% | i
Cc1cccc(Nc2nnc(SCC3CCCCO3)s2)c1C (stereo unspecified) | . | -22.7% | 16.2% | i
COc1ccccc1OCc1ccc(C(=O)N2CCCCC2)o1 | i | 9.2% | 1.2% | i
Clc1ccccc1Cc1noc(CN2CCN3CCCC3C2)n1 (stereo unspecified) | i | 1.0% | 1.3% | i
CC(Oc1ccccc1)C(=O)Nc1nc(-c2ccccn2)cs1 (stereo unspecified) | i | ? | 22.4µM* | ?
CCOc1ccc(C(=O)N2CCN(c3ncccn3)CC2)cc1 | i | 5.9% | -2.3% | i
N#C/C(=C\c1c(Cl)cccc1Cl)c1nc2ccccc2[nH]1 | i | 11.2µM* | -45.6% | i
O=C(CC(=O)c1cc(Cl)ccc1O)c1ccccc1 | i | 10µM* | ? | i
COc1ccc(CN(C)C(=O)CCl)cc1 | i | 18.2% | -1.1% | i
O=C(CSc1nccn1-c1ccc(Cl)cc1)Nc1ccc(Cl)c(Cl)c1 | i | 0.0% | . | i
COc1ccc(Br)c(C(=O)OCC(=O)NC2CCCCCC2)c1 | i | 22.4µM* | 16.2% | i
O=C(Nc1nc(-c2ccccc2)c(-c2ccccc2)o1)c1ccc(F)cc1 | i | ? | ? | 11.2µM*
O=S(=O)(c1ccc2[nH]c3c(c2c1)CCCC3)N1CCCCC1 | i | -9.8% | 0.0% | i
CN(C(=O)c1ccc2c(c1)N(Cc1ccccc1F)C(=O)c1ccccc1S2(=O)=O)C1CCCCC1 | 10µM* | -3.6% | . | i
COc1ccccc1N(CC(=O)Nc1cc(C)on1)S(=O)(=O)c1ccc(Cl)cc1 | i | -10.6% | -16.2% | i
CCOC(=O)Cc1csc(NC(=O)COc2ccc3ccccc3c2)n1 | i | 12.6µM* | 1.1% | ?
CCOc1ccc(C2=CC(=O)C[C@H](c3ccc(OC)cc3)C2)cc1 | i | 12.6µM* | 12.4% | i
